Assay results reported in the supplement of paper PMC11732987, “Enantioselective OTUD7B fragment discovery through chemoproteomics screening and high-throughput optimisation” (Communications Chemistry, 2025).

What was measured:
Test in all cases: log2 ratio of Biotin-Ahx-Ub-VS probe labelling (fragment/DMSO); higher = less target engagement (more negative = stronger competition), active = hit call of the paper (q ≤ 0.05, log2 ratio ≤ -1)
Settings in all cases: compound concentration: 200 uM; treatment time: 3 h
[1] = molecular target: T1, USP19 (UniProt O94966)
T1 sequence (whole entry): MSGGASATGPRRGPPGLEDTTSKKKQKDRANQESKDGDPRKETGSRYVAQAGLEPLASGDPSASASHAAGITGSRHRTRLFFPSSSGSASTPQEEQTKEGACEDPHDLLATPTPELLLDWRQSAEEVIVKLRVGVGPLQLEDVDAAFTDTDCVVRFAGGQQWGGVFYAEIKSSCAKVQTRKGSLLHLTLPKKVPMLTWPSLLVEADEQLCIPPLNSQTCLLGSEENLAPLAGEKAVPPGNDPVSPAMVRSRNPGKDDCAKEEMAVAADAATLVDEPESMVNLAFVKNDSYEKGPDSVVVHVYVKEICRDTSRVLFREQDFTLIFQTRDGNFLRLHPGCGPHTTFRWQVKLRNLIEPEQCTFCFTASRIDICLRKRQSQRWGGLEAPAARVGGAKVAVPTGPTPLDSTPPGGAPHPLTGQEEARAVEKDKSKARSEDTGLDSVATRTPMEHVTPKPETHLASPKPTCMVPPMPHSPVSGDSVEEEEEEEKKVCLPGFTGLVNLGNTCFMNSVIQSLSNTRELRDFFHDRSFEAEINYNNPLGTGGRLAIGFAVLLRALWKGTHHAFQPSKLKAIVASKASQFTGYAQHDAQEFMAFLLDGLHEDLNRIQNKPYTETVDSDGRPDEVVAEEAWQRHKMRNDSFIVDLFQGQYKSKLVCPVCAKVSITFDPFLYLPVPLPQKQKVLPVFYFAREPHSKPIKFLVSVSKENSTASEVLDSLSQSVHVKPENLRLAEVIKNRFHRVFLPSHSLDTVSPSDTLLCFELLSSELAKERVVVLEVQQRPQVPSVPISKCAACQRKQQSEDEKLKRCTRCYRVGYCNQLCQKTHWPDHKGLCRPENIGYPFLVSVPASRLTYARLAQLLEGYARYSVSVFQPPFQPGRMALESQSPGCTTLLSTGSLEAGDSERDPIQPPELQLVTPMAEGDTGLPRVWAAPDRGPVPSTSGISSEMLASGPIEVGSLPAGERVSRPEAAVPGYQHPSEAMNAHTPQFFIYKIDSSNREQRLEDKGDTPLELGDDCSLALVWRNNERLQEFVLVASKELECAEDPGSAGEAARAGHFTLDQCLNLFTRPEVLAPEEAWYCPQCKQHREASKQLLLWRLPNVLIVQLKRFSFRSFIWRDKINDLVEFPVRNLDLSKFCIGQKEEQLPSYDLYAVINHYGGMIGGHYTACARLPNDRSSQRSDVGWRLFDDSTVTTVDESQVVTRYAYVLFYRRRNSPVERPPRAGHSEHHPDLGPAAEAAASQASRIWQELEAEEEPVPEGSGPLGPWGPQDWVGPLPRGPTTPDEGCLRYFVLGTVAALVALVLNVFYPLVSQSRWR
Summary of the method: (§1)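 Each value is an average log2 ratio of fragment to vehicle, tested by unpaired t-test. The underlying Spectronaut label-free quantities were global-median-normalised, and only proteins with ≥2 unique peptides were included. Triplicate HEK293T lysate samples (495 µg) were exposed to fragment at 200 µM or vehicle for 3 h, then to Biotin-Ahx-Ub-VS at 0.5 µM final for 1 h, before NeutrAvidin enrichment of labelled DUBs, LysC and trypsin digestion, and diaPASEF LC-MS/MS.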

[2] = molecular target: T2, USP22 (UniProt Q9UPT9)
T2 sequence (whole entry): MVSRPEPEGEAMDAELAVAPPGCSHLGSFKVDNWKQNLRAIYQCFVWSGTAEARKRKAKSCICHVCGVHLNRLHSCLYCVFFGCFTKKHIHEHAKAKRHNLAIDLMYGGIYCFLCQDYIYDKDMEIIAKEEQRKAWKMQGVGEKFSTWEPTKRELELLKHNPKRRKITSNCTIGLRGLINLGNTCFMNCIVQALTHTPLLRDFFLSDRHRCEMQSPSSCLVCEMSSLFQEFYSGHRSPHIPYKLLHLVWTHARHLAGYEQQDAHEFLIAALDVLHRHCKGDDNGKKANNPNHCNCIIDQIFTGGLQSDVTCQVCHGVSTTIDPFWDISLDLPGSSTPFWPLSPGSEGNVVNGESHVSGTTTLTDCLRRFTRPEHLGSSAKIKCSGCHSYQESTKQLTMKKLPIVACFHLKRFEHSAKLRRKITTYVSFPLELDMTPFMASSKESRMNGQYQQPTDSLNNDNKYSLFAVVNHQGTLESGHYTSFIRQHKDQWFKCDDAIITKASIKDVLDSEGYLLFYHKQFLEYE
Summary of the method: as §1

[3] = molecular target: USP24 (UniProt Q9UPU5)
Summary of the method: as §1

[4] = molecular target: T3, USP25 (UniProt Q9UHP3)
T3 sequence (whole entry): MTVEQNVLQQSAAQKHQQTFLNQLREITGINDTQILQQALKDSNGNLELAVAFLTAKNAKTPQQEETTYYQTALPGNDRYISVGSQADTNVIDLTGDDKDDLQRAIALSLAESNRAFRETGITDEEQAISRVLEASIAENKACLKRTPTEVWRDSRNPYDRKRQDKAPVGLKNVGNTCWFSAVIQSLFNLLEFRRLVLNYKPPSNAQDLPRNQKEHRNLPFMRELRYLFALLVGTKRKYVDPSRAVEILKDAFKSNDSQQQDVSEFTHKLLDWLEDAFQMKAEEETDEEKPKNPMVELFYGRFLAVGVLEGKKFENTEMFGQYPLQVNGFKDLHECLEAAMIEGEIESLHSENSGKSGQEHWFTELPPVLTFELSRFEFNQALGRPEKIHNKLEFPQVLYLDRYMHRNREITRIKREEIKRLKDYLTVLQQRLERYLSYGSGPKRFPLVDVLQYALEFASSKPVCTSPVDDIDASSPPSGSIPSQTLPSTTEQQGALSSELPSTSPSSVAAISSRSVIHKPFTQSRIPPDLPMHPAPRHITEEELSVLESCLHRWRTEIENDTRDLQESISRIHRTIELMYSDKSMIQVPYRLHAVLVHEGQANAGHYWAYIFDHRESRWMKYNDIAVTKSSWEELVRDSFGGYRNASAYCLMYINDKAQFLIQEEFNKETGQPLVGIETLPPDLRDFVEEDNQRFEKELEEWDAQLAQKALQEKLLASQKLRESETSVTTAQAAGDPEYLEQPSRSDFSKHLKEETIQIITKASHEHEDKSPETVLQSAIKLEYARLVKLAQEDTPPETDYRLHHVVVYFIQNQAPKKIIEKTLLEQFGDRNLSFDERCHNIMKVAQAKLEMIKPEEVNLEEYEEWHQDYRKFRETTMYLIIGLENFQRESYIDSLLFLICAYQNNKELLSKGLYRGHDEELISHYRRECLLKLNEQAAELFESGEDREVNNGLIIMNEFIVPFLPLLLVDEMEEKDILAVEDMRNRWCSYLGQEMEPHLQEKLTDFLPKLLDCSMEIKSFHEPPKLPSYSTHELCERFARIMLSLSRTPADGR
Summary of the method: as §1

[5] = molecular target: T4, USP28 (UniProt Q96RU2)
T4 sequence (whole entry): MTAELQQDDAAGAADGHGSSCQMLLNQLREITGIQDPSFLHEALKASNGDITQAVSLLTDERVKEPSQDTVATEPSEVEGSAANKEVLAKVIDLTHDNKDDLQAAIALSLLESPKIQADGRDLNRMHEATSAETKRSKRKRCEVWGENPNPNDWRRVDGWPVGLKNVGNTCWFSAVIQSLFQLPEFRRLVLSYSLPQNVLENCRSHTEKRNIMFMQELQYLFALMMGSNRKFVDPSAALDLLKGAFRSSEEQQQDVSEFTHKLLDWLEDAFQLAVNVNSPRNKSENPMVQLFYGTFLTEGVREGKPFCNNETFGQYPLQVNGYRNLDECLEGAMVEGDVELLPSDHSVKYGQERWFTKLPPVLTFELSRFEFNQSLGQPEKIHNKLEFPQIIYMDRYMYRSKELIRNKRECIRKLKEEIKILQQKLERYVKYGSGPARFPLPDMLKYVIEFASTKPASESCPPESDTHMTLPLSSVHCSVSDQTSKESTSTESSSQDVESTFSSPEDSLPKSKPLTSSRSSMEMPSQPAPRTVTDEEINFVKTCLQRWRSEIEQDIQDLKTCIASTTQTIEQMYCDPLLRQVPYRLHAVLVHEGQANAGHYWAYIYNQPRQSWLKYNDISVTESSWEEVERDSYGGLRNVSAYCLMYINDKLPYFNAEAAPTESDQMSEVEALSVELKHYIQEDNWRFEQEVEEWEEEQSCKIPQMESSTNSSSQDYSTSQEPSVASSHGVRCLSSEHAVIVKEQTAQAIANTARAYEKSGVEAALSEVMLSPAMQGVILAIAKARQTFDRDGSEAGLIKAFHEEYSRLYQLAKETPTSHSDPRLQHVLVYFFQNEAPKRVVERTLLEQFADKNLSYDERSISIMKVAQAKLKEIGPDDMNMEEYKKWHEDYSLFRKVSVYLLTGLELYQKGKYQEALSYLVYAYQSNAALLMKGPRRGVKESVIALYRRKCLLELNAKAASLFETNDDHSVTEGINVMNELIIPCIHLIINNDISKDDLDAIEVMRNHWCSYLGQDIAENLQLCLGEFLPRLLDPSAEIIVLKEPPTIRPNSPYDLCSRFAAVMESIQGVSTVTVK
Summary of the method: as §1

Measured: log2 ratio of Biotin-Ahx-Ub-VS probe labelling

Sequence of USP24 (Q9UPU5 whole entry): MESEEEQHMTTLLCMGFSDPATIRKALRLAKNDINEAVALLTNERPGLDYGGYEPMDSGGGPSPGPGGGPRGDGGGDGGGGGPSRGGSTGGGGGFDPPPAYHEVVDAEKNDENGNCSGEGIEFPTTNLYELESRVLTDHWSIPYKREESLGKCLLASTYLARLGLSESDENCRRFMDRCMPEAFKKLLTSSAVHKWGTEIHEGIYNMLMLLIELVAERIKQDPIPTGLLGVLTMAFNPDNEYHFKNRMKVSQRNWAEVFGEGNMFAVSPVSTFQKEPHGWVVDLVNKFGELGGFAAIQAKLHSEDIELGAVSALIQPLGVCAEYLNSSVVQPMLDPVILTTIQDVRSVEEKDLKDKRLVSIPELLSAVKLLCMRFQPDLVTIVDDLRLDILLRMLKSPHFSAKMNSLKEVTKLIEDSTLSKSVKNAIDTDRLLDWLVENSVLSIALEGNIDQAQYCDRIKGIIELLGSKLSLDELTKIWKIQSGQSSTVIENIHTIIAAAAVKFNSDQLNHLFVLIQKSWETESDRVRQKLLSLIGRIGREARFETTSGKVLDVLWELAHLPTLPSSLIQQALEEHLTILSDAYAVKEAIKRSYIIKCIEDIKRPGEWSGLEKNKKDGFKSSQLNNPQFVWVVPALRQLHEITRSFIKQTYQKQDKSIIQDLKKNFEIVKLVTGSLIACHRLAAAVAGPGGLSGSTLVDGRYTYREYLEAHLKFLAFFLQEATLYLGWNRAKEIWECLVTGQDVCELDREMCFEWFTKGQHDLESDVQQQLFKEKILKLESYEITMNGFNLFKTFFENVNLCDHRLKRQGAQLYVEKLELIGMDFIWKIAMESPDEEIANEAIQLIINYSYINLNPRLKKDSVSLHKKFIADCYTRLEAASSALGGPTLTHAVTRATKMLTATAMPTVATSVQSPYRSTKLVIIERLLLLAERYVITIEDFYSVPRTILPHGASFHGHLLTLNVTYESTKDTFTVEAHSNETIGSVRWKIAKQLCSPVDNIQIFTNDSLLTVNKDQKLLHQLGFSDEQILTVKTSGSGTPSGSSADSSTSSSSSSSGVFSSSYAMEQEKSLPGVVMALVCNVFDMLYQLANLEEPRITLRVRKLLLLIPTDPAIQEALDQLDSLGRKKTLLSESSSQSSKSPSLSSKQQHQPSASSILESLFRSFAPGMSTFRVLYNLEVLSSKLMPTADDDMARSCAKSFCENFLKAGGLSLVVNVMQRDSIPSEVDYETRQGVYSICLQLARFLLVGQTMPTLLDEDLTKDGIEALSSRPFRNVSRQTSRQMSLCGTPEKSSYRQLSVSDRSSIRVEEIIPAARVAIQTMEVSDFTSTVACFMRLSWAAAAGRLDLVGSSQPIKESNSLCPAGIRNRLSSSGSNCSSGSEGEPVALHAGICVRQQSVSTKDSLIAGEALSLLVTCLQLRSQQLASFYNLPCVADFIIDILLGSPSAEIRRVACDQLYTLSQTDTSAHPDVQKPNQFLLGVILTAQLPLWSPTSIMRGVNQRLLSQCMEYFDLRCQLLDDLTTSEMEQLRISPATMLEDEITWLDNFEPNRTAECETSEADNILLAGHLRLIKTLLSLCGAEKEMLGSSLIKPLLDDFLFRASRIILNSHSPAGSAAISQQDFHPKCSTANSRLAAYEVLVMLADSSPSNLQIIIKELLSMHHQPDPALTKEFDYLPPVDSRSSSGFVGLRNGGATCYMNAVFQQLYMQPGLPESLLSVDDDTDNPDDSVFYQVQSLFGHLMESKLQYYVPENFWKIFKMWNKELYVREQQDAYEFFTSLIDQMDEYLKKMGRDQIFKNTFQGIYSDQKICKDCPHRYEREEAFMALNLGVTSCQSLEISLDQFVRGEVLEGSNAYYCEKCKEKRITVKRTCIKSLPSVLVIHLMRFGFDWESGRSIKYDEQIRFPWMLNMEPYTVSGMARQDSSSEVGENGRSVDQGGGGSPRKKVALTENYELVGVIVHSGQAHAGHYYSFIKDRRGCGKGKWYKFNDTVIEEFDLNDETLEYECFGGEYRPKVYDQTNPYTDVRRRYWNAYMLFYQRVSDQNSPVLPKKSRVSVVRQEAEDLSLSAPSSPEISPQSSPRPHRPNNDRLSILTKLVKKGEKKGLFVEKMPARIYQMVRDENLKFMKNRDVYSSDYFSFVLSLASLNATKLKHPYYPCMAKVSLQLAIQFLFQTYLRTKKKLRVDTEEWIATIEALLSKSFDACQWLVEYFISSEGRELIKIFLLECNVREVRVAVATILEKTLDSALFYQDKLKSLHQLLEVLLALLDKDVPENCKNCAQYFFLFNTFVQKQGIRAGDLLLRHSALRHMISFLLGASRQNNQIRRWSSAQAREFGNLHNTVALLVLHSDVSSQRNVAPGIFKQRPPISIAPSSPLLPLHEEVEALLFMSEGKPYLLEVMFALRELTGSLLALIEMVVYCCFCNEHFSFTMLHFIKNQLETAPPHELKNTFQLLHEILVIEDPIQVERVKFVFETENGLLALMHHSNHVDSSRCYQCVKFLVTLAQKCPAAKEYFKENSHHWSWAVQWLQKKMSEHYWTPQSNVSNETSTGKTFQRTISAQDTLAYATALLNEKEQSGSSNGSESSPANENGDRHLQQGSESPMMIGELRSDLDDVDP

NC(=O)C1CCCN(C(=O)CCl)C1 (stereo not given)
inactive: [1] -0.249 | [2] 0.245 | [3] -0.257 | [4] -0.119 | [5] -0.348
